From PubChem BioAssay AID602292 (National Center for Advancing Translational Sciences (NCATS), 2012) come the findings set out here.

Each structure is given as a SMILES string. In all, about 1,300 compounds went through this assay and about 380 (29%) were called active. Inconclusive results (about 37%) are left out. This is one part of the list. Values without a mark were called inactive. Calls follow the shape of the dose curve; as a rule, active = well fitted inhibition curve with a large enough effect; inconclusive = small, poorly fitted or top-dose-only effect; inactive = flat fitted curve, though single readings scatter.
% is scaled to controls: 0 for no effect and ±100 for the full control effect; potency is read from the fitted curve at half-maximal effect.

In this assay the target is Thyrotropin receptor (Homo sapiens) (UniProt P16473). Nature of the assay: qHTS for antagonists of the Thyroid Stimulation Hormone Receptor: Hit Validation in Primary Screen. Also: nearly all actives have a fitted effect of over 80% in size.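 As to activity change, negative = inhibition: cAMP by competitive HTRF where cellular cAMP lowers the 665 nm FRET signal.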 The following applies: TSHR-expressing cells, cAMP antagonist mode; series mostly up to 58 µM; activity change, negative = inhibition: at the top concentration. In a few lines: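 TSHR-expressing cells were pretreated with compound, then stimulated with TSH at EC80 (4nM final) for 2 hours at 37 deg C. Cellular cAMP measured by competitive HTRF (anti-cAMP cryptate, cAMP-d2) after 30 min at room temperature.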
Sequence of Thyrotropin receptor (Homo sapiens) (P16473 whole entry, looked up): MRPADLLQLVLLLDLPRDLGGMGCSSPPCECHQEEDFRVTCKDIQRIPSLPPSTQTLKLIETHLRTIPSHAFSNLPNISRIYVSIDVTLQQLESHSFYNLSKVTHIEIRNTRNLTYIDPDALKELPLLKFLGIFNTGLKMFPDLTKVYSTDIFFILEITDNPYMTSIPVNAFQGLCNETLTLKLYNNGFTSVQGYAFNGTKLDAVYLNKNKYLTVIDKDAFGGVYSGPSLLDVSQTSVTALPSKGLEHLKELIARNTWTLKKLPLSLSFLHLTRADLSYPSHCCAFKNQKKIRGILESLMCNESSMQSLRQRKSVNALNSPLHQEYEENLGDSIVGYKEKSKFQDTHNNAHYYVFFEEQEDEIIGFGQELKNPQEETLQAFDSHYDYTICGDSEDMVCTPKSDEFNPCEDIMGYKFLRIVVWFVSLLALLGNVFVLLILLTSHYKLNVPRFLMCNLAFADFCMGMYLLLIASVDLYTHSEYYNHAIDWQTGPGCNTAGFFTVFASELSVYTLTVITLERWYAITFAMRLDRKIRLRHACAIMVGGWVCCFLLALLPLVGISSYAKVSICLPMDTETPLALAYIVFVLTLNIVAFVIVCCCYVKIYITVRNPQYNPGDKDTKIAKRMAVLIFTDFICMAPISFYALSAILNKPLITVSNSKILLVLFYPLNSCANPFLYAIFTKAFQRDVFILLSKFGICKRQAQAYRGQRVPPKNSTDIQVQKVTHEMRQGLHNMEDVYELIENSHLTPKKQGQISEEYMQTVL
Turning to `COc1ccc(C(CC(=O)N2CCOCC2)c2c(OC)cc(OC)c3c(-c4ccccc4)cc(=O)oc23)cc1` (stereo not given), the “activity change, negative = inhibition” value is -7.58%.
For the molecule `O=C1C=CC(=O)N1CCCCCCN1C(=O)C=CC1=O`, the Potency was 37.9 µM (active).
Take `O=C(/C=C/c1cccc(Cl)c1)c1ccc([N+](=O)[O-])o1`: the Potency was 26.9 µM (active).
Consider `COc1ccc(-n2nc(C(=O)NCC(=O)NCCCN3CCN(C)CC3)c3ccccc3c2=O)cc1`, for which the “activity change, negative = inhibition” value was -2.19%.
Take `Cc1ccc(CNC(=O)CCNC(=O)N2CCn3c2nc2ccccc23)cc1`: the “activity change, negative = inhibition” value is -3.49%.
As to `O=[N+]([O-])c1ccc(NC(=S)NCc2ccc(F)cc2)cc1`, the Potency is 9.53 µM (active).
As for `Cc1ccc(S(=O)(=O)N2CCN(C(=O)CCn3cncn3)CC2)cc1`, the “activity change, negative = inhibition” value is -0.576%.
Take `CN(C)S(=O)(=O)N1CCN(c2ccnc3cc(Cl)ccc23)CC1`: the “activity change, negative = inhibition” value is -7.84%.
Consider `O=C(NCCN1CCOCC1)c1c(Cl)cccc1Cl`, for which the “activity change, negative = inhibition” value is -6.48%.
Regarding `O=C(NCc1cccc(Cl)c1)c1cc(COc2ccc3ncccc3c2)on1`, the Potency is 9.53 µM (active).
Turning to `Cc1cc(C(=O)COC(=O)c2ccc(O)cc2O)c(C)n1-c1ccccc1`, the Potency is 23.9 µM (active).
In the case of `COc1cc(/C=C/C(=O)c2ccc(NS(=O)(=O)c3ccc(C)cc3)cc2)ccc1OC(F)F`, the “activity change, negative = inhibition” value is -7.78%.
On to `CCOc1ccccc1NC(=O)C(NCCc1ccc(OC)cc1)c1ccccc1` (stereo not given), for which the “activity change, negative = inhibition” value is -6.08%.
Turning to `Clc1ccc(C2Nc3cccc4cccc(c34)N2)cc1`, the “activity change, negative = inhibition” value is -8.7%.
As for `CCCC(=O)OCCNc1cc(Sc2nc3ccccc3[nH]2)c2nonc2c1[N+](=O)[O-]`, the Potency was 23.9 µM (active).
On the same count and under the same terms, the result for `O=C(Nc1ccc(N2CCN(C(=O)c3ccccc3)CC2)cc1)c1cc2ccccc2o1` reads 23.9 µM (active).
In the case of `COc1ccc(C(NC(=O)c2c(F)c(F)c(F)c(F)c2F)c2ccccc2)cc1` (stereo not given), the Potency is 26.9 µM (active).
For the molecule `O=C(O)c1ccc(NC2=C/C(=N/S(=O)(=O)c3ccccc3)c3ccccc3C2=O)cc1`, the Potency was 21.3 µM (active).
On to `CN(C)c1ccc(/C=C/c2ccc3c4ccccc4ccc3[n+]2-c2ccccc2)cc1`, for which the Potency was 23.9 µM (active).
Take `CCc1ccc(-c2nnn(CCC(=O)OC)n2)cc1`: the “activity change, negative = inhibition” value is -0.749%.
Regarding `Cc1ccc(F)cc1CNC(=O)c1cc(COc2ccc3ncccc3c2)on1`, the Potency was 21.3 µM (active).
Regarding `CCOc1ccccc1N1CCN(C(=O)CCCN2C(=O)c3cccc4cccc(c34)C2=O)CC1`, the Potency is 30.1 µM (active).
Consider `CCOc1ccc2nc(NC(=O)CS(=O)(=O)c3ccccc3)sc2c1`, for which the “activity change, negative = inhibition” value is -7.2%.
For the molecule `O=[N+]([O-])c1cccc(S(=O)(=O)Nc2nc3ccccc3nc2Nc2cccc(S(=O)(=O)N3CCCCC3)c2)c1`, the Potency is 12 µM (active).
Regarding `Cc1cccc2c1-c1sc(C(=O)NCCCN3CCCC(C)C3)cc1CO2` (stereo not given), the “activity change, negative = inhibition” value is -9.68%.
On to `O=C(c1ccc2c(=O)n(Cc3ccc4c(c3)OCO4)c(=S)[nH]c2c1)N1CCCCC1`, for which the “activity change, negative = inhibition” value is -8.61%.
Turning to `CCCCOCCCNc1ncnc2c1[nH]c1ccccc12`, the Potency is 30.1 µM (active).
In the case of `CCS(=O)(=O)c1ncc(Cl)c(C(=O)Nc2ccc(S(=O)(=O)N(C)c3ccccc3)cc2)n1`, the Potency is 19 µM (active).
On the same count and under the same terms, the result for `O=[N+]([O-])c1ccc(NC(=S)NCCc2ccc(F)cc2)cc1` reads 9.53 µM (active).
Same read-out and setting: the result for `O=C(O)c1ccccc1NS(=O)(=O)c1cccc(-n2sc3ccccc3c2=O)c1` reads 23.9 µM (active); that for `O=C(COc1ccc(-c2ccccc2)cc1)Nc1cccnc1`, 37.9 µM (active).
`COc1ccc(NC(=O)Cn2nnc(C(=O)NCc3cccs3)c2N)c(OC)c1`: the “activity change, negative = inhibition” value is -0.749%.
For the molecule `O=C(Oc1c(Br)cc([N+](=O)[O-])cc1Br)c1cccnc1`, the Potency is 4.26 µM (active).
As to `N#Cc1c(Cl)nsc1NC(=O)c1ccccc1`, the Potency is 7.57 µM (active).
For the molecule `COc1ccc(NS(=O)(=O)c2cc(-c3cnc(C4CC4)o3)ccc2C)cc1`, the Potency was 26.9 µM (active).
For the molecule `COc1cccc(O)c1CN1CCC(C(=O)Nc2ccc(Oc3cccnc3)cc2)CC1`, the “activity change, negative = inhibition” value is -8.53%.
With `CC(C)(C)C(=O)NC(=S)NNC(=O)c1ccc(-c2ccccc2)cc1`, the “activity change, negative = inhibition” value is -18.8%.
Consider `CCn1nnc2cc(C(=O)NCC(c3ccccc3OC)N(C)C)ccc21` (stereo not given), for which the “activity change, negative = inhibition” value is -6.48%.
Turning to `Cc1cc2c(NCCc3ccccc3)ncnc2s1`, the Potency is 23.9 µM (active).
Same read-out and setting: the result for `Cc1ccc(NC(=O)c2ccccc2NS(=O)(=O)c2ccc(F)cc2)cc1S(=O)(=O)N1CCCCC1` reads 3.79 µM (active).
Consider `CC1CCC(C(C)C)C(OC(=O)Cn2c(-c3ccccc3)[n+](C)c3ccccc32)C1` (stereo not given), for which the Potency is 30.1 µM (active).
On to `CC1CC(=O)N(c2ccc(C(C)C)cc2)C(=O)C1`, for which the “activity change, negative = inhibition” value is -1.5%.
Still for that read-out and setting: with `O=C(Nc1ccc2nc3n(c(=O)c2c1)CCCCC3)C(=O)N1CCN(c2ccccc2F)CC1` the figure was -13.9%; with `CCSc1ccc(C(=O)Nc2ccc(Br)cn2)cc1[N+](=O)[O-]`, -1.87%.
As for `CCCCCCSc1ccc(-c2nc3ccc(Cl)cn3c2NCCCC)cc1OC`, the “activity change, negative = inhibition” value is -8.61%.
Regarding `O=C1NC(=S)S/C1=C\c1ccc(SCc2ccccc2)o1`, the Potency is 6.01 µM (active).
For `CC(Sc1nn(-c2ccc(F)cc2)c(=S)s1)C(=O)c1c(N)n(C)c(=O)n(C)c1=O` (stereo not given), the Potency was 37.9 µM (active).
Take `CCn1nc(C)c(CN2CCCC(CNS(=O)(=O)c3ccc(OC)cc3)C2)c1C` (stereo not given): the “activity change, negative = inhibition” value is -7.72%.
Consider `Cc1ccc(S(=O)(=O)c2c(C(=O)c3ccccc3)cnc3cc4c(cc23)OCCO4)cc1`, for which the “activity change, negative = inhibition” value was -10.4%.
Regarding `O=C(O)c1ccc(CNC(=O)c2ccc3c(c2)C(=O)N(Cc2cccnc2)C3=O)cc1`, the “activity change, negative = inhibition” value was -5.76%.
As for `COc1cc(NS(=O)(=O)c2ccc(NC(=O)c3ccc(F)cc3)cc2)ncn1`, the “activity change, negative = inhibition” value is -8.18%.
For `CSc1nc(-c2ccc(Cl)cc2Cl)[nH]c(=O)c1C#N`, the Potency was 6.75 µM (active).
Turning to `COc1ccc2nc(NC(=O)c3ccccc3[N+](=O)[O-])sc2c1`, the “activity change, negative = inhibition” value is -12.5%.
Still for that read-out and setting: with `CC(=O)c1ccc(NC(=O)C(C)N(C)CC(=O)Nc2ccc(N3CCOCC3)cc2)cc1` (stereo not given) the figure was -4.26%.
Consider `CCN(CC)S(=O)(=O)c1cccc(NC(=O)CCSc2ccc(Cl)cc2)c1`, for which the Potency is 30.1 µM (active).
Same read-out and setting: the result for `CCCCn1c(NC(=O)c2ccccc2Cl)c(C#N)c2nc3ccccc3nc21` reads 15.1 µM (active).
As for `COC(=O)c1sc(NC(=O)C(C)C)c(C(=O)OC)c1C`, the “activity change, negative = inhibition” value was -4.29%.
As for `COC(=O)c1ccc(NC(=O)c2ccccc2)o1`, the “activity change, negative = inhibition” value is -9.82%.
Regarding `COCc1c(C(=O)Nc2cccc(S(=O)(=O)N3CCCCC3)c2)oc2ccccc12`, the “activity change, negative = inhibition” value was -16.5%.
As for `CC(C)Oc1ccc(C(=O)Nc2ccc(Cl)c(S(=O)(=O)Nc3ccc(Cl)cc3)c2)cc1`, the Potency was 21.3 µM (active).
Take `COc1ccc(-c2cn(CCCOCc3ccccc3)nn2)cc1`: the “activity change, negative = inhibition” value was -4.03%.
For `N#Cc1ccc(Nc2nc(-c3ccc(O)cc3O)cs2)cc1C(F)(F)F`, the Potency is 23.9 µM (active).
With `Cc1ccc(C(=O)Nc2ccc(Br)c(C(F)(F)F)c2)cc1`, the Potency is 23.9 µM (active).
The same measure, in the same setting: the result for `CCCCc1c(C)nc2nc(SCc3ccc(Cl)cc3)[nH]n2c1=O` reads 21.3 µM (active); that for `COc1cc(/C=C(\C#N)c2nc3ccccc3s2)cc([N+](=O)[O-])c1O`, 7.57 µM (active).
On to `CN(c1ccccc1)S(=O)(=O)c1ccc(NC(=O)c2nc(S(C)(=O)=O)ncc2Cl)cc1`, for which the Potency is 21.3 µM (active).
For `Cc1cccc(OCCCCc2c(C)n[nH]c2C)c1C`, the Potency is 30.1 µM (active).
For `Cc1[nH]n(C)c(=O)c1C(=O)c1c(-c2c(Cl)cccc2Cl)noc1C`, the “activity change, negative = inhibition” value is -5.39%.
Still for that read-out and setting: with `CC1CCCN(S(=O)(=O)c2csc(C(N)=O)c2)C1` (stereo not given) the figure was -8.21%.
Consider `COc1ccccc1C(=O)Nc1nnc(SCC(=O)NC2CCCC2)s1`, for which the “activity change, negative = inhibition” value was -5.73%.
Same read-out and setting: the result for `CCOc1ccccc1NC(=O)C1(S(=O)(=O)c2ccc(Cl)cc2)CC1` reads -5.39%.
For the molecule `COC(=O)C1C(=O)NC(SC)=C(C#N)C1c1ccccc1` (stereo not given), the “activity change, negative = inhibition” value was -3.77%.
Still for that read-out and setting: with `Cc1ccc(CN2C(=O)c3ccccc3Sc3ccc(C(=O)NCCCN4CCOCC4)cc32)cc1` the figure was -7.23%.
Turning to `CCOP(=O)(Cc1ccc(C(C)(C)CC(C)=O)o1)OCC`, the “activity change, negative = inhibition” value was 2.1%.
For the molecule `COC(=O)c1ccc(NC(=O)Nc2ccc(F)c(Cl)c2)cc1`, the Potency is 19 µM (active).
Regarding `Nc1ncc(Br)cc1S(=O)(=O)Nc1cc(C(F)(F)F)cc(C(F)(F)F)c1`, the Potency is 12 µM (active).
In the case of `Cc1nnc(SCC(=O)Nc2nonc2C)s1`, the “activity change, negative = inhibition” value is -3.05%.
Still for that read-out and setting: the result for `COc1ccc(NC(=O)c2ccc3ccccc3n2)cc1S(=O)(=O)Nc1ccccc1Cl` reads -2.39%; that for `Nc1nc2nc(-c3ccccc3)cc(C(F)(F)F)c2s1`, -6.22%; that for `COc1ccccc1CNS(=O)(=O)c1ccc(-n2cccn2)cc1`, -5.7%.
Regarding `Cc1ccc(C(=O)Nc2cccc([N+](=O)[O-])c2)cc1S(=O)(=O)Nc1ccc(NC(=O)c2ccccc2)cc1`, the “activity change, negative = inhibition” value is -4.06%.
As to `CC1(C)CC(O)CC(C)(C)N1CC(O)COCc1ccccc1` (stereo not given), the “activity change, negative = inhibition” value is -8.04%.
As to `COc1cc(NC(=O)C(C)C)ccc1NC(=O)c1ccco1`, the “activity change, negative = inhibition” value was -9.42%.
Turning to `CCN(C(=O)CN1C(=O)COc2ccc(S(=O)(=O)N3CCOCC3)cc21)c1ccc(OC)cc1`, the “activity change, negative = inhibition” value was -2.48%.
As to `Cc1ccc(O)c(N=Cc2cc(Cc3ccccc3)cc([N+](=O)[O-])c2O)c1`, the Potency was 16.9 µM (active).
As for `COc1cccc(N2CCN(c3ncnc4c3cnn4-c3ccc(C)cc3C)CC2)c1`, the Potency is 10.7 µM (active).
Regarding `Nc1nc(SCC(=O)NCC2CCCO2)[nH]c(=O)c1NC(=O)c1ccc(F)c(F)c1` (stereo not given), the “activity change, negative = inhibition” value is -3.95%.
The same measure, in the same setting: with `COc1ccc(N(CC(=O)Nc2cc(Cl)ccc2OC)S(=O)(=O)c2c(C)noc2C)cc1` the figure was -11.3%.
Regarding `CS(=O)c1ccc(-n2c(=O)n(Cc3ccccc3)c(=O)c3[nH]cnc32)cc1` (stereo not given), the “activity change, negative = inhibition” value is -2.3%.
`CCOC(=O)C1(CCOc2ccccc2)CCN(Cc2cccc(OC)c2O)CC1`: the “activity change, negative = inhibition” value was 1.47%.
The same measure, in the same setting: with `Cc1cc(C)n2c(C)nnc2c1` the figure was -0.576%.
As for `COc1ccc(-c2csc3ncn(Cc4ccccc4)c(=O)c23)cc1`, the “activity change, negative = inhibition” value is -4.81%.
In the case of `Clc1ccccc1CN(Cc1ccccc1)c1ncnc2nc[nH]c12`, the Potency was 26.9 µM (active).
For `CCOc1ccccc1NC(=O)CSc1nc2ccccc2c(=O)n1CC1CCCO1` (stereo not given), the “activity change, negative = inhibition” value is -5.07%.
As to `Cc1ccc(OCc2cc(C(=O)NCC3COCCO3)no2)cc1C` (stereo not given), the “activity change, negative = inhibition” value was -1.01%.
